Screening data as filed in PubChem BioAssay.
BRCA1 expr act: BRCA1 expression activation; Potency, µM (top dose mostly 46.1 µM), most hits filed as activators; hit rate 1.1% among 380,000; MCF7-BRCA1-FFLuc reporter, luminescence, 48 h; response scale: scaled: vehicle 0%, 10 µM genistein 100%; AID 624202; also: nearly all actives have a fitted effect of over 80% in size
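Compounds are tested at multiple concentrations on MCF7 BRCA1-luciferase reporter cells seeded at 2000 per well; after 48 h, a single luminescence end-point is taken and curves fitted to the normalized data.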
PTHR1 ag: agonists of human PTHR1 parathyroid hormone receptor. Q03431. hit rate 0.075% among 410,000. HEK293 GP2 PTHR1 cells, GloSensor cAMP luminescence, 1 h. Potency, µM (top dose mostly 115 µM), most hits filed as activators; also: nearly all actives have a fitted effect of over 55% in size
Target sequence (Q03431 whole entry, looked up): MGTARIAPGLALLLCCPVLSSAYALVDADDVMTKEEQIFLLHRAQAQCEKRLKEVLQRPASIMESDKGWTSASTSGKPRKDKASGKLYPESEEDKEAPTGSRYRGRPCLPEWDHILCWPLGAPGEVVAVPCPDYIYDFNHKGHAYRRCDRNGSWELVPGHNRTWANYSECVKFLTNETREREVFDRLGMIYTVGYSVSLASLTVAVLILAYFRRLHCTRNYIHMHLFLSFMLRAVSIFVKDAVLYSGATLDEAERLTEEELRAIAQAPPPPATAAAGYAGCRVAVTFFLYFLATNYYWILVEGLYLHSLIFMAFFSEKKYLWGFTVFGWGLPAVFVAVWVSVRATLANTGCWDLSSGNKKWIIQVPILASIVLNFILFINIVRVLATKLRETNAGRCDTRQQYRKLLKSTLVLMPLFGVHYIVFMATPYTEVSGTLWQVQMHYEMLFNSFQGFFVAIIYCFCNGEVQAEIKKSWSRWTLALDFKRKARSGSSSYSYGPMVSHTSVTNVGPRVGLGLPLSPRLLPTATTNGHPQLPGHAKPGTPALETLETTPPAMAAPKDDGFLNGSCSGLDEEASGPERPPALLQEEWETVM
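HEK-293-derived GP2 cells expressing PTHR1 and a GloSensor cAMP reporter, 3,000/well, plated overnight, given luciferin plus IBMX (each 0.5 mM as added) for 1 h at 37 °C, then compound for 1 h at 37 °C. Luminescence was read after 15 min at room temperature.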
IL2 activator: activators of IL-2. IL-2 activation reporter assay, cell-based qHTS; stimulated with anti-CD3/CD4/CD28 beads; in transgenic mouse T cells. activation, % (series mostly up to about 46 µM). hit rate 0.065% among 360,000; in the data active = activation above about 50%; inconclusive = mostly about 30% to 49%
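EGFP and DsRed fluorescence is measured by plate cytometry in unstimulated transgenic mouse T cells exposed to compound for 60 minutes, then stimulated 18 hours at 37 degrees C with anti-CD3/anti-CD4 beads plus anti-CD28.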
TCR activator: activates T cell receptor signaling; primary human leukocytes, anti-CD3, IL-2 HTRF, 48 h; Potency, µM (highest dose often 9.22 µM), actives largely listed as activators; 330,000 tested, under 10 active
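TCR engagement came from a-CD3 beads alone, with compounds added to primary human leukocytes for 48 hr. Secreted IL-2 bridged europium cryptate- and d2-labelled anti-IL-2 antibodies, giving FRET emission at 665nm after 320nm excitation.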
Mito fusion act: inhibitors of mitochondrial division or activators of mitochondrial fusion. S. cerevisiae fusion-defective mutant growth rescue, CellTiterGlo 48 h. hit rate 0.23% among 320,000. Potency, µM (highest dose often 46.1 µM), hits mostly activators; also: nearly all actives have a fitted effect of over 45% in size
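S. cerevisiae fusion-defective temperature-sensitive mutants (e.g. fzo1-1, mgm1-5) grown 48 h at 37C in YPEG (ethanol/glycerol non-fermentable) medium with 23 nl compound per well; growth rescue read as CellTiterGlo luminescence.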
Chronic BCR inh: blocks chronic active B-cell receptor signaling. ABC-DLBCL IkBa-CBG/CBR reporter, luminescence ratio, 4 h. Potency, µM (top dose mostly 46.1 µM), actives largely listed as inhibitors. hit rate 0.05% among 340,000. AID 493014; active = well fitted inhibition curve with a large enough effect in the signal ratio, with a control signal flat, not every such curve was filed as active; inconclusive = small, poorly fitted or top-dose-only effect, or effect the other way, or a change in a side signal; the % refers to the signal ratio
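TMD8 ABC-DLBCL cells carrying doxycycline-inducible green luciferase fused to IkappaBalpha plus unfused red luciferase were exposed to compounds (up to 46 uM) for 4 hrs at 37C. Activity came from the overlap-corrected green/red luminescence ratio.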
Large screens that a line does not name were inactive. This is a sample that favours compounds with a hit; in the whole collection about 1.3% have one here. Unless noted, calls follow the shape of the dose curve; as a rule, active = well fitted curve in the direction sought with a large enough effect; inconclusive = small, poorly fitted or top-dose-only effect, or another doubt; inactive = no such curve, though single readings can be large; an effect the other way counts as inactive or inconclusive.

CC(O)CN1CCN(C(=O)CN2C(=O)NC(c3ccccc3)(c3ccccc3)C2=O)CC1 (stereo not drawn)	none
CC1(C)C2CCC(CN=C(N)CSS(=O)(=O)O)C1C2 (stereo not drawn)	none (no result: TCR activator, Mito fusion act, Chronic BCR inh)
Cc1sc2ccccc2[n+]1CCCC[n+]1c(C)sc2ccccc21	none (no result: PTHR1 ag, IL2 activator, TCR activator, Mito fusion act, Chronic BCR inh)
CCCn1c(SCC(=O)N2CCCC(C)C2)nnc1-c1ccccn1 (stereo not drawn)	Mito fusion act inconclusive
CCCCCn1cnc2sc(CC)cc2c1=O	BRCA1 expr act inconclusive
CN(CC(=O)Nc1cccc(F)c1)C(=O)CCc1nc2ccccc2c(=O)[nH]1	none
CNS(=O)(=O)c1cn(CC(=O)Nc2cccc(C(F)(F)F)c2)cc1S(=O)(=O)NC	none (no result: BRCA1 expr act, IL2 activator, TCR activator, Mito fusion act, Chronic BCR inh)
O=C(N/N=C/c1c[nH]c2ccccc12)c1cccs1	Chronic BCR inh inconclusive
CCC(=O)N1N=C(c2cccs2)CC1c1ccc(OC)cc1 (stereo not drawn)	none (no result: TCR activator)
O=C(NCCCc1ccc(F)cc1)C1CCC(=O)N(CC2CCCCC2)C1 (stereo not drawn)	none
COc1ccccc1C(=O)NC(CCSC)C(=O)NCCCn1nc(C)cc1C (stereo not drawn)	none
COc1ccc2c(c1OC)C(=O)N(c1cccc(C(F)(F)F)c1)C2	BRCA1 expr act 2.82µM, Chronic BCR inh inconclusive (no result: TCR activator)
COc1ccc2c(c1OC)C(=O)N(c1cccc(C)c1)C2	BRCA1 expr act inconclusive
Cc1cccc(Nc2nc(NCc3ccco3)nc(N3CCOCC3)n2)c1	Chronic BCR inh inconclusive
CSc1ncc(-c2ccc(Cl)cc2)[nH]1	BRCA1 expr act 10µM
N#Cc1nc(/C=C/c2ccc(F)cc2)oc1N1CCCCC1	none (no result: IL2 activator, TCR activator, Mito fusion act, Chronic BCR inh)
CCc1ccc(-c2cnc3ccccc3n2)cc1NC(=O)CNC(=O)c1ccccc1	BRCA1 expr act 7.9µM, Chronic BCR inh inconclusive
O=C(Nc1cccc(Cl)c1)OCc1cncs1	none
COc1ccccc1/C=N/Nc1nccnc1Cl	BRCA1 expr act 11µM, Chronic BCR inh inconclusive
Cc1ccc(-n2c(C)nn(CCOc3ccccc3)c2=O)cc1	BRCA1 expr act 6.3µM
CCOc1ccc(NC(=O)CSc2nccn2C)cc1	BRCA1 expr act inconclusive, Chronic BCR inh inconclusive
CCCc1cc(=O)oc2c(C)c3occ(C)c3cc12	Mito fusion act 10µM
O=C(Nc1ccc2c(c1)Cc1ccccc1-2)c1cccnc1	BRCA1 expr act 2.8µM, Chronic BCR inh inconclusive
COc1ccc(/C=N/Nc2ccccn2)c(OC)c1OC	BRCA1 expr act 11µM
C=CCSc1nc(C)c2cc(C)cc(C)c2n1	Chronic BCR inh inconclusive
Cc1cc(Cl)ccc1Nc1ncccc1C(N)=O	BRCA1 expr act 4.47µM, Mito fusion act inconclusive, Chronic BCR inh inconclusive
COC(=O)c1c(NC(=O)CC2Nc3ccccc3NC2=O)sc(C)c1C (stereo not drawn)	IL2 activator 185, Chronic BCR inh inconclusive
Cc1cccc(C)c1OCc1cc(C(=O)N2CCC(C3CCCCC3)C2)no1 (stereo not drawn)	BRCA1 expr act 13µM (no result: Mito fusion act, Chronic BCR inh)
O=C(Nc1cc(Cl)ccc1O)c1cc(-c2ccco2)on1	BRCA1 expr act 6.3µM, Chronic BCR inh inconclusive
O=C(Nc1cc(Br)ccc1O)c1cc(-c2ccco2)on1	Chronic BCR inh inconclusive
COc1cc2c3nnc(-c4ccc(F)cc4)c-3cn(Cc3cccc(F)c3)c2cc1OC	PTHR1 ag inconclusive, IL2 activator 76
O=C(Nc1ccc(F)cc1)c1ccc2nc[nH]c2c1	Chronic BCR inh inconclusive
CCSc1nnc(NC(=O)c2ccc3nc[nH]c3c2)s1	BRCA1 expr act 3.2µM (no result: Mito fusion act)
O=C1NC(=O)/C(=C/c2ccc3nccnc3c2)S1	Mito fusion act 9.2µM (no result: BRCA1 expr act, PTHR1 ag, IL2 activator, TCR activator, Chronic BCR inh)
O=C(COC(=O)C1CCCCC1)Nc1cccc(Br)c1	none
Cc1ccc(Cc2c(-c3ccc(C#N)cc3)nc3ccc(Cl)cn23)cc1	none (no result: TCR activator, Mito fusion act, Chronic BCR inh)
O=C(c1cnn2c1NC(=C1CC1)C=C2C(F)F)N1CCc2ccccc21	none (no result: PTHR1 ag, IL2 activator, TCR activator, Mito fusion act, Chronic BCR inh)
CC(NC(=O)C1CCN(C(=O)c2ccc(-n3ccc4ccccc43)s2)CC1)c1ccccc1 (stereo not drawn)	none (no result: BRCA1 expr act, IL2 activator, TCR activator, Mito fusion act, Chronic BCR inh)
O=C(NCCc1ccccc1Cl)c1ccc2c(c1)nc1n2CCCCC1	none (no result: BRCA1 expr act, IL2 activator, TCR activator, Mito fusion act, Chronic BCR inh)
